Read-out in test [1]: Interleukin-8 (IL8), CXCL8 (gene 3576)
Description: BSK_CASM3C_IL8: BioMAP Diversity Plus: CASM3C Assay for Interleukin-8 (IL8) Biomarker Activity (AID 2283042).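 Note: IL-8 protein level quantified by ELISA.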 The settings on record: primary human coronary artery smooth muscle cells; actives raise or lower the signal.

Read-out in test [2]: Human Leukocyte Antigen - DR isotype (HLADR), HLA-DRA (gene 3122)
Put plainly: BSK_CASM3C_HLADR: BioMAP Diversity Plus: CASM3C Assay for Human Leukocyte Antigen - DR isotype (HLADR) Biomarker Activity (AID 2283043).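 Note: cell-surface HLA-DR protein level quantified by ELISA.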 Particulars: primary human coronary artery smooth muscle cells; actives raise or lower the signal.

Read-out in test [3]: Macrophage colony-stimulating factor (MCSF), CSF1 (gene 1435)
Description: BSK_CASM3C_MCSF: BioMAP Diversity Plus: CASM3C Assay for Macrophage colony-stimulating factor (MCSF) Biomarker Activity (AID 2283044).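 Note: M-CSF protein amount quantified by ELISA after 24 h exposure.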 Particulars: primary human coronary artery smooth muscle cells; actives raise or lower the signal.

Read-out in test [4]: Low-density lipoprotein receptor (LDLR), LDLR (gene 3949)
Description: BSK_CASM3C_LDLR: BioMAP Diversity Plus: CASM3C Assay for Low-density lipoprotein receptor (LDLR) Biomarker Activity (AID 2283045).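 Note: LDLR protein level on the cell surface quantified by ELISA.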 Particulars: primary human coronary artery smooth muscle cells; actives raise or lower the signal.

Read-out in test [5]: Monocyte Chemoattractant Protein-1 (MCP1), CCL2 (gene 6347)
Description: BSK_CASM3C_MCP1: BioMAP Diversity Plus: CASM3C Assay for Monocyte Chemoattractant Protein-1 (MCP1) Biomarker Activity (AID 2283046).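 Note: MCP-1 level quantified by ELISA 24 h after dosing.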 The settings on record: primary human coronary artery smooth muscle cells; actives raise or lower the signal.

Test [6] in a line: BSK_CASM3C_Proliferation: Cell Proliferation Assessment in the BioMAP Diversity Plus: CASM3C Assay (AID 2283047).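 Note: sulforhodamine B total protein stain as relative cell number at 560 nm; sub-confluent cells exposed 48 h before staining; fitted both ways against DMSO so gain or loss of cell number.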 The settings on record: primary human coronary artery smooth muscle cells.
Read-out in test [7]: Monokine induced gamma interferon (MIG), CXCL9 (gene 4283)
Put plainly: BSK_CASM3C_MIG: BioMAP Diversity Plus: CASM3C Assay for Monokine induced gamma interferon (MIG) Biomarker Activity (AID 2283048).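 Note: MIG protein level measured by ELISA.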 Particulars: primary human coronary artery smooth muscle cells; actives raise or lower the signal.

Read-out in test [8]: serum amyloid A (SAA), SAA1 (gene 6288)
Description: BSK_CASM3C_SAA: BioMAP Diversity Plus: CASM3C Assay for serum amyloid A (SAA) Biomarker Activity (AID 2283049).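 Note: SAA protein level quantified by ELISA.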 Particulars: primary human coronary artery smooth muscle cells; actives raise or lower the signal.

A short description of test [9]: BSK_CASM3C_SRB: Viability Assessment in the BioMAP Diversity Plus: CASM3C Assay (AID 2283050).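 Note: total protein by SRB staining as cytotoxicity measure in parallel cultures.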 Particulars: primary human coronary artery smooth muscle cells.
Read-out in test [10]: Thrombomodulin, THBD (gene 7056)
Put plainly: BSK_CASM3C_Thrombomodulin: BioMAP Diversity Plus: CASM3C Assay for Thrombomodulin Biomarker Activity (AID 2283051).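 Note: thrombomodulin protein level measured by ELISA 24 h after dosing.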 The settings on record: primary human coronary artery smooth muscle cells; actives raise or lower the signal.

Read-out in test [11]: Tissue Factor, F3 (gene 2152)
Put plainly: BSK_CASM3C_TissueFactor: BioMAP Diversity Plus: CASM3C Assay for Tissue Factor Biomarker Activity (AID 2283052).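 Note: cell surface tissue factor protein level read by ELISA.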 The settings on record: primary human coronary artery smooth muscle cells; actives raise or lower the signal.

Read-out in test [12]: Interferon-gamma inducible Protein 10 (IP10), CXCL10 (gene 3627)
Description: BSK_hDFCGF_IP10: BioMAP Diversity Plus: hDFCGF Assay for Interferon-gamma inducible Protein 10 (IP10) Biomarker Activity (AID 2283053). The settings on record: primary human foreskin fibroblasts; actives raise or lower the signal. An outline of the steps: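 Human foreskin fibroblast primary cells (hDFCGF system) were dosed with chemical and assayed at 24 h; IP-10 measured by ELISA. Activity fitted bidirectionally relative to DMSO negative control as baseline.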

Read-out in test [13]: Urokinase-type plasminogen activator receptor (uPAR), PLAUR (gene 5329)
Put plainly: BSK_CASM3C_uPAR: BioMAP Diversity Plus: CASM3C Assay for Urokinase-type plasminogen activator receptor (uPAR) Biomarker Activity (AID 2283054).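 Note: cell-surface uPAR protein level quantified by ELISA.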 Particulars: primary human coronary artery smooth muscle cells; actives raise or lower the signal.

Read-out in test [14]: Vascular cell adhesion molecule 1 (VCAM1), VCAM1 (gene 7412)
Put plainly: BSK_CASM3C_VCAM1: BioMAP Diversity Plus: CASM3C Assay for Vascular cell adhesion molecule 1 (VCAM1) Biomarker Activity (AID 2283055).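 Note: VCAM-1 protein level quantified by ELISA on the cells.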 The settings on record: primary human coronary artery smooth muscle cells; actives raise or lower the signal.

Read-out in test [15]: Collagen III, COL3A1 (gene 1281)
Description: BSK_hDFCGF_CollagenIII: BioMAP Diversity Plus: hDFCGF Assay for Collagen III Biomarker Activity (AID 2283056). Particulars: primary human foreskin fibroblasts; actives raise or lower the signal. Put shortly:
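ELISA readout of Collagen III in human dermal (foreskin) fibroblasts, taken 24 h post-treatment. Gain or loss relative to DMSO vehicle fitted in both directions.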

Read-out in test [16]: Epidermal growth factor receptor (EGFR), EGFR (gene 1956)
Put plainly: BSK_hDFCGF_EGFR: BioMAP Diversity Plus: hDFCGF Assay for Epidermal growth factor receptor (EGFR) Biomarker Activity (AID 2283057). Particulars: primary human foreskin fibroblasts; actives raise or lower the signal. Put shortly:
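Primary human foreskin fibroblasts were exposed to compound for 24 h, after which cell-surface EGFR was quantified by ELISA. Activity was fitted bidirectionally against the DMSO negative control as baseline.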

Read-out in test [17]: Interleukin-8 (IL8), CXCL8 (gene 3576)
Put plainly: BSK_hDFCGF_IL8: BioMAP Diversity Plus: hDFCGF Assay for Interleukin-8 (IL8) Biomarker Activity (AID 2283058). Particulars: primary human foreskin fibroblasts; actives raise or lower the signal. An outline of the steps: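 IL-8 levels read by ELISA at 24 hours after dosing human skin fibroblast cultures. Parallel SRB staining assessed overt cytotoxicity, and gain or loss of signal was fitted against DMSO control.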

Test [18] is described as follows: BSK_hDFCGF_Proliferation: Cell Proliferation Assessment in the BioMAP Diversity Plus: hDFCGF Assay (AID 2283059).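 Note: curves fitted for both rise and fall of signal versus DMSO baseline.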 The settings on record: primary human foreskin fibroblasts. Put shortly:
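Primary human foreskin fibroblasts, sub-confluent; […]; 10% TCA fix, 0.1% SRB stain, A560 total protein. Gain/loss fitted bidirectionally vs DMSO control.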

Read-out in test [19]: Macrophage colony-stimulating factor (MCSF), CSF1 (gene 1435)
Put plainly: BSK_hDFCGF_MCSF: BioMAP Diversity Plus: hDFCGF Assay for Macrophage colony-stimulating factor (MCSF) Biomarker Activity (AID 2283060). The settings on record: primary human foreskin fibroblasts; actives raise or lower the signal. Put shortly: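 M-CSF levels read by ELISA at 24 h post-dosing in human skin fibroblasts. Parallel cultures stained with SRB assessed cytotoxicity at the same time point; response fitted in both directions against the DMSO baseline.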

Test [20] in a line: BSK_hDFCGF_SRB: Viability Assessment in the BioMAP Diversity Plus: hDFCGF Assay (AID 2283061).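 Note: cells exposed to compound for 24 h before the read.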 The settings on record: primary human foreskin fibroblasts. Put shortly:
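Viability was read as total protein: after 10% TCA fixation, wells were stained with 0.1% sulforhodamine B and read at 560 nm. Primary human foreskin fibroblasts were dosed for 24 h, with bidirectional fitting versus DMSO.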

Structures are written as SMILES. Calls of active or inactive are those of the source. Rule for the calls: active = hit-call score of the fitted dose curve at least 0.9, where 1 is the maximum; inactive = score below 0.9.

Eight compounds from PubChem BioAssay (EPA / NIEHS) can be followed below.

In the case of `C[C@]12CC[C@@H]3c4ccc(O)cc4CC[C@H]3[C@@H]1CC[C@H]2O`, the outcome in test [1], in test [2], in test [3], in [4], in [5] and in test [7] was inactive. Further, the outcome in test [8], in [9], in test [10], in [11], in test [12] and in [13] was inactive. In addition, the outcome in test [16], in [17], in test [18], in test [19] and in test [20] was inactive. In addition, the results for the AC50 in test [6], in test [14] and in test [15] were 13.2 µM (active), 16 µM (active) and 12 µM (active), respectively.

With `Cc1cn([C@H]2C[C@H](N=[N+]=[N-])[C@@H](CO)O2)c(=O)[nH]c1=O`, the result in test [1], in test [2], in [3], in test [4], in test [5] and in test [6] was inactive. For the same compound, the outcome in test [7], in test [8], in test [9], in [10], in [11] and in test [12] was inactive. The outcome in test [13], in test [14], in test [15], in test [17], in test [18] and in test [19] was inactive. For the same compound, the result in test [20] was inactive.

Turning to `CCCCCCCC[Si](OCC)(OCC)OCC`, the result in [1], in test [2], in [3], in test [4], in [5] and in [7] was inactive. Further, the outcome in test [8], in test [9], in test [10], in test [11], in [12] and in test [13] was inactive. The result in [16], in test [17], in [19] and in [20] was inactive. For the same compound, the AC50 in test [6] is 35.4 µM (active); in [15], 20 µM (active); in [18] it was 28.3 µM (active).

With `Cc1cc(F)ccc1-c1cc(N2CC[C@@H](O)[C@H]2CO)ncc1N(C)C(=O)C(C)(C)c1cc(C(F)(F)F)cc(C(F)(F)F)c1`, the AC50 in [1] is 27.8 µM (active); in test [2], 26.5 µM (active); in test [3], 26.1 µM (active); in [4], 24.4 µM (active); in test [5], 31 µM (active); in test [6] it was 28.3 µM (active). For the same compound, the AC50 in [7] is 30.1 µM (active); in test [8], 31.7 µM (active); in [9], 29.2 µM (active); in test [11] it was 22 µM (active); in test [12] it was 14.9 µM (active); in [13], 31.1 µM (active). The AC50 was 25.4 µM (active) in [14]; 24.1 µM (active) in [15]; 18.4 µM (active) in [17]; 10.9 µM (active) in test [18]; 11.1 µM (active) in test [19]; 15.7 µM (active) in test [20]. For the same compound, the outcome in [10] and in test [16] was inactive.

Turning to `Cc1cccc2ccccc12`, the result in test [1], in test [2], in test [3], in [4], in test [5] and in test [6] was inactive. The result in test [7], in test [8], in [9], in [10], in [11] and in test [12] was inactive. For the same compound, the outcome in test [13], in test [14], in test [15], in test [16], in [17] and in [18] was inactive. Further, the outcome in test [19] and in [20] was inactive.

With `CC(C)(O)c1ccc(CNC(=O)c2cccnc2Oc2ccc3nonc3c2)cc1`, the result in [1], in [2], in [3], in test [4], in test [5] and in test [6] was inactive. Further, the outcome in test [7], in test [9], in test [10], in [11], in test [12] and in test [13] was inactive. The result in test [14], in test [15], in test [16], in test [17], in test [18] and in test [19] was inactive. In addition, in test [20], the outcome was inactive. Moreover, the concentration at half-maximal activity (AC50) in test [8] was 27.5 µM (active).

Turning to `CC(C)(C)c1cc(/C=C2\SC(N)=NC2=O)cc(C(C)(C)C)c1O`, the outcome in test [1], in test [11] and in test [16] was inactive. Moreover, the AC50 in test [2] is 20 µM (active); in [3], 33.3 µM (active); in [4], 29.1 µM (active); in test [5], 31.1 µM (active); in [6], 29.1 µM (active); in test [7] it was 32 µM (active). In addition, the AC50 was 31.6 µM (active) in test [8]; 30.7 µM (active) in [9]; 0.507 µM (active) in test [10]; 25.7 µM (active) in [12]; 31.9 µM (active) in test [13]; 31.1 µM (active) in [14]. For the same compound, the concentration at half-maximal activity (AC50) in [15] is 6.83 µM (active); in test [17], 20 µM (active); in test [18], 7.49 µM (active); in test [19] it was 20 µM (active); in [20], 20 µM (active).

For `CC/C(=C(/CC)c1ccc(O)cc1)c1ccc(O)cc1`, the half-maximal activity concentration (AC50) in test [1] was 1.17 µM (active); in [4], 8.57 µM (active); in [5], 0.345 µM (active); in test [6], 20 µM (active); in test [8] it was 33.7 µM (active); in test [9], 29.9 µM (active). In addition, the AC50 in test [11] is 11 µM (active); in test [12] it was 20 µM (active); in test [14], 20 µM (active); in test [15], 11.4 µM (active); in test [18] it was 7.02 µM (active); in test [19], 20 µM (active). Besides, the AC50 in [20] is 25.7 µM (active). The outcome in test [2], in [3], in test [7], in test [10], in [13] and in test [16] was inactive. Besides, the result in test [17] was inactive.
